# Only some compounds are listed: those with a hit (about 10% of all), similar ones and a draw of the others.
# Pf growth 48h: Primary qHTS for delayed death inhibitors of the malarial parasite plastid, 48 hour incubation. P. falciparum luciferase growth in erythrocytes, 48 h. Potency, µM (highest dose often 28.7 µM), inactives show at the highest dose activity change, negative = inhibition, usual class: inhibitors. 310,000 compounds, 5.9% hits. AID 504832, 2011; further: on the % scale 0 is the no-effect control and ±100 the full control effect
#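 Luciferase-expressing P. falciparum in infected erythrocytes (2% hematocrit, 0.1% parasitemia final) in RPMI 1640/0.5% Albumax were exposed to compound for 48 hours at 37 C, 5% CO2; growth read as luminescence.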
# SARS PLP yeast: qHTS of Yeast-based Assay for SARS-CoV PLP; 330,000 compounds, 0.19% hits; AID 485353, 2010; Potency, µM (series often up to 32.9 µM), for inactives: at the top dose activity, positive = growth rescue, usual class: activators; S. cerevisiae expressing SARS-CoV PLpro, growth rescue; calls by dose curve; further: 0% is about no effect; nearly all actives have a fitted effect of over 55% in size
# NS1 inh: qHTS Assay for Inhibitors of Influenza NS1 Protein Function; Potency, µM (titrated, usually from 46.1 µM), without a hit: at the top dose activity, positive = more growth; 270,000 compounds, 0.4% hits; calls by dose curve; further: actives are rising curves; nearly all actives have a fitted effect of over 50% in size
#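 Read-out: OD600 growth recovery of NS1-expressing budding yeast. Cells grown overnight at 30C in -URA glucose medium, washed, resuspended and diluted 1:100 in 2% galactose assay medium, pH 6.0. Same strain lacking NS1 served as positive control.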
# Pf growth 96h: Primary qHTS for delayed death inhibitors of the malarial parasite plastid, 96 hour incubation; P. falciparum luciferase reporter growth, 96 h; Potency, µM (doses to about 28.7 µM), inactives show at the highest dose activity change, negative = inhibition, hits mostly inhibitors; 320,000 compounds, 6.9% hits; AID 504834, 2011; further: on the % scale 0 is the no-effect control and ±100 the full control effect
#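 Delayed-death screen, second-generation endpoint: infected erythrocytes, 2% hematocrit, 0.05% parasitemia final; 96 hours at 37 C, 5% CO2; luciferase detection reagent; luminescence decrease equals reduced growth.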
# * hit, by the source's call; i = inactive; ? = inconclusive; . = no result given; [ ] = another dose, or the depositor's remark. Unless noted, the call rests on the fitted dose curve; in most records, active means well fitted inhibition curve with a large enough effect; inconclusive means small, poorly fitted or top-dose-only effect, or another doubt; inactive means no such curve, though single readings can be large or run the other way. Potency means the concentration at half of the fitted maximal effect.
SMILES,Pf growth 48h,SARS PLP yeast,NS1 inh,Pf growth 96h
CCc1ccc2[nH]cc(C(=O)OCCOC)c(=O)c2c1,1.5µM*,-4%,0%,10µM*
C=C1C(CCl)(CCl)C2(Cl)C(Cl)C(Cl)C1(Cl)C2(Cl)Cl (stereo unspecified),1.9µM*,.,.,2.7µM*
O=C(CSc1nnc(CNC(=O)c2ccco2)o1)Nc1cccc(Cl)c1,15%,8%,-5%,5.9µM*
Cc1nn(C)c(C(=O)NNC(=S)NC2CCCCC2)c1Br,82%,0%,-3%,5.2µM*
Cc1cc(C)n2nc(SCC(=O)c3c(N)n(CC(C)C)c(=O)n(C)c3=O)nc2n1,4.7µM*,-9%,.,?
COc1ccc(Br)cc1S(=O)(=O)Nc1ncn[nH]1,-9%,3%,5%,-3%
Cc1oc2ccc(OCc3ccc(Br)cc3)cc2c1C(=O)O,3%,1%,3%,-4%
Cc1ccc(NC(=O)C2CCCO2)cc1[N+](=O)[O-] (stereo unspecified),45%,15%,-2%,2.6µM*
COCCNS(=O)(=O)c1ccc2c(c1)oc(=O)c1cc(S(=O)(=O)NCCOC)ccc12,?,1%,-3%,1.9µM*
CC(=O)Nc1ccc(S(=O)(=O)N2CCN(S(=O)(=O)c3ccc(NC(C)=O)cc3)CC2)cc1,5%,1%,0%,61%
CN(C(=O)COC(=O)/C=C/c1cn(-c2ccccc2)nc1-c1ccc2c(c1)OCCO2)C1CCS(=O)(=O)C1 (stereo unspecified),?,0%,.,12µM*
CN(Cc1ccc(F)cc1)C(=O)c1cccc(S(=O)(=O)N2CCN(c3ccc(F)cc3)CC2)c1,-44%,-3%,.,?
O=C(O)/C=C/c1cn(-c2ccccc2)nc1-c1ccc(-c2ccc([N+](=O)[O-])cc2)o1,9%,-1%,-1%,6%
CC1CC1C(=O)OCC(=O)Nc1ccc(Cl)cn1 (stereo unspecified),.,1%,.,.
Cc1ccccc1S(=O)(=O)Cc1ccc(C(=O)NCc2cccnc2)o1,-8%,13%,11%,9.3µM*
CC(C)CC(=O)Nc1ccc(Oc2ccc3c(c2)C(=O)NC3=O)cc1,15%,-1%,13%,13µM*
CCOC(=O)C1CCN(c2cc3c(cc2NC(=O)c2ccc(OC)c(OC)c2)n(C)c(=O)n3C)CC1,8.3µM*,-2%,-1%,?
O=c1[nH]c(SCc2cccc([N+](=O)[O-])c2)nc2nc[nH]c12,.,.,-3%,.
Cc1ccc(-n2c(C)nc3c(cnn3-c3ccc(C)c(C)c3)c2=O)cc1C,.,1%,2%,50%
O=C(C[n+]1ccc(Cc2ccccc2)cc1)Nc1ccc([N+](=O)[O-])cc1Cl,-30%,-2%,0%,12%
COc1ccccc1OCCNS(=O)(=O)c1ccc2oc3ccccc3c2c1,-18%,-21%,-2%,10µM*
CCN(c1ccccc1)S(=O)(=O)c1ccc2c(c1)N(C(C)=O)CCS2,-10%,0%,5%,?
CCOc1ccc(NC(=O)c2ccc3c(c2)CCN3S(C)(=O)=O)cc1,?,-5%,20%,-33%
CCc1ccccc1NC(=O)CN(C)S(=O)(=O)c1ccc(-c2ccc(=O)[nH]n2)s1,?,-1%,10%,?
C=C(C)COc1ccc2c(C)c(C)c(=O)oc2c1OCC(=C)C,12µM*,-1%,-51%,4%
SMILES,Pf growth 48h,SARS PLP yeast,NS1 inh,Pf growth 96h
O=C(Nc1ccccc1)N1CCc2ccccc21,i,-23%,-10%,5%
C[C@@H]1CC=C[C@H]2[C@H]1C(=O)N(Cc1ccccc1)[C@H]2c1ccc(C(F)(F)F)cc1,?,-16%,-78%,?
CCOC(=O)C1CCN(C2=NC(=O)/C(=C/c3ccccc3OC)S2)CC1,?,-1%,-12%,17%
CN(C)C(=O)CSc1ccc(S(=O)(=O)N2CCOCC2)cn1,-15%,3%,.,-30%
C=CC(C)(C)c1cc2cc3ccoc3cc2oc1=O,26%,-20%,-31%,13%
O=C(NNc1ccc(Cl)cc1)c1c(F)cccc1Cl,14%,-2%,-48%,29%
O=C(NC12CC3CC(CC(C3)C1)C2)N1CCC(n2nnc3ccccc32)CC1,?,7%,-19%,9.3µM*
COC(=O)CC1(C(=O)OC)Oc2ccc(Br)cc2C(=O)N1c1cc(Cl)c(Cl)cc1Cl (stereo unspecified),?,-3%,3%,?
COc1ccc(-c2cc3c(=O)n(CC(=O)NCc4cccnc4)ncn3n2)cc1,198%,7%,-7%,15µM*
O=C(Nc1ccc(Cl)c(S(=O)(=O)N2CCOCC2)c1)c1ccccc1-c1ccc(C(F)(F)F)cc1,?,-2%,-12%,?
CCCCOP(=O)(OCCCC)C1(NS(=O)(=O)c2ccccc2)C=CC(=O)c2ccccc21 (stereo unspecified),10µM*,-3%,-11%,?
CCn1c(C)[n+](CCOC(C)=O)c2cc(Cl)c(Cl)cc21,2.3µM*,0%,1%,34%
COc1ccc(COC(=O)C2=C(C)NC(=O)NC2c2ccc(F)cc2)cc1 (stereo unspecified),?,10%,11%,2.9µM*
O=C1NCCCC1C(=O)Nc1cccc(C(F)(F)F)c1 (stereo unspecified),-20%,-5%,-6%,-5%
Nc1ncnc(Sc2ccc(Cl)cc2)c1[N+](=O)[O-],?,5%,2%,25%
CCOC(=O)N1CCN(C(=O)CCc2ccc(S(=O)(=O)NC(C)(C)C)cc2)CC1,-8%,7%,9%,8%
CCCCCCCC(=O)NNC(=O)Cc1ccccc1,26%,2%,20%,54%
Cc1ccc(S(=O)(=O)N2CCOCC2)cc1C(=O)Nc1nc(-c2cccnc2)cs1,9.3µM*,-4%,-12%,-9%
COCC(=O)N(Cc1cc2cc(C)ccc2[nH]c1=O)c1ccc(C)c(C)c1,-8%,-1%,-3%,10µM*
O=C(Cc1cccc2ccccc12)N/N=C/c1ccc(OC(=O)/C=C/c2ccco2)cc1,12µM*,-2%,13%,?
CCc1ccc(-n2c(C)n[nH]c2=S)cc1,28%,0%,7%,16%
C=CCSc1nnc(NC(=O)c2c(CC)noc2C)s1,-16%,1%,.,4%
Cc1ccc(C(=O)N/C(=C\c2ccc(-c3ccccc3[N+](=O)[O-])o2)C(=O)NCCCN(C)C)cc1,2.6µM*,2%,-5%,5.2µM*
CC(=O)N1CCN(Cc2nc3scc(-c4ccccc4)c3c(=O)[nH]2)CC1,?,1%,.,13µM*
NC(=O)OC[C@H](O)COc1ccc(Cl)cc1,-1%[12.8 µM],.,.,6%[12.8 µM]
C#CC[N+](C)(C)CCCCCCCC,3.7µM*,2%,4%,?
CCN(CC)CCN(CC(=O)Nc1c(C)cc(C)cc1C)C(=O)c1ccccc1,-3%,-2%,6%,-58%

# From PubChem BioAssay
